# Reference: PubChem BioAssay (EPA / NIEHS)
# Calls of active or inactive are those of the source. Rule for the calls: active = hit-call score of the fitted dose curve at least 0.9, where 1 is the maximum; inactive = score below 0.9.
# Target: X-box-binding protein 1 (Homo sapiens) (UniProt P17861)
# Assay: ATG_Xbp1_CIS: Attagene CIS-FACTORIAL HepG2 Assay for human X-box Binding Protein 1 (XBP1) (AID 2282972)
# Details: HepG2 XBP1 cis-element reporter, Attagene multiplex; actives raise or lower the signal
# Description: ATG_CIS is a cell-based, multiplexed-readout assay that uses HepG2, a human liver cell line, with measurements taken at 24 hours after chemical dosing in a 24-well plate.ATG_Xbp1_CIS is one of 52 assay component(s) measured or calculated from the ATG_CIS assay. It is designed to make measurements of mRNA induction, a form of inducible reporter, as detected with fluorescence intensity signals by Reverse transcription polymerase chain reaction (RT-PCR) and Capillary electrophoresis technology.Data from the assay component ATG_Xbp1_CIS was analyzed into 1 assay endpoint. This assay endpoint, ATG_Xbp1_CIS, was analyzed with bidirectional fitting relative to DMSO as the negative control and baseline of activity. Using a type of inducible reporter, measures of mRNA for gain or loss-of-signal activity can be used to understand the reporter gene at the transcription factor-level as they relate to the gene XBP1. Furthermore, this assay endpoint can be referred to as a primary readout, because this assay has produced multiple assay endpoints where this one serves a reporter gene function. To generalize the intended target to other relatable targets, this assay endpoint is annotated to the dna binding intended target family, where the subfamily is basic leucine zipper.
# Human liver HepG2 cells are transiently transfected with multiple reporter transcription units (MRTUs) in 6-well plates using FuGene 6 reagent (Roche; 3 ml FuGene/1 mg DNA). The MRTU constructs are regulated by a cis-regulating element (promoter). […] A major difference between the CIS and TRANS system is that in CIS activities of endogenous TFs are measured, whereas the TRANS assay evaluates changes in activities of exogenous, chimeric NR-Gal4 proteins. […] At the end of 24 hour incubation, total RNA was isolated using TriZol reagent (Invitrogen). The isolated RNA is then reverse-transcribed using oligo(dT) primer and Mo-MLV reverse transcriptase (Invitrogen) with DNAse I (Ambion) treatment for 30 min. The one-tenth of the produced cDNA was amplified by PCR using Taq DNA polymerase (Invitrogen) and two reporter sequence-specific primers. The PCR products were fluorescently labeled by primer extension with 6-arboxyfluorescein (6-FAM) 5'-labeled reporter sequence-specific primer (2 min at 95 C, 20 s at 68 C and 10 min at 72 C) and these products were digested with 5U of HpaI (New England Biolabs) for 2h at 37 C. The fragments were purified using Qiaquick PCR columns (Qiagen), analyzed on an ABI 3130xL genetic analyzer (Applied Biosystems) with peak positions identified by using a set of X-rhodamine (ROX)-labeled MapMarker1000 molecular weight standards (BioVentures). The raw capillary electrophoresis data was processed using Attagraph software (Attagene).
# Sequence of X-box-binding protein 1 (Homo sapiens) (P17861 whole entry, looked up): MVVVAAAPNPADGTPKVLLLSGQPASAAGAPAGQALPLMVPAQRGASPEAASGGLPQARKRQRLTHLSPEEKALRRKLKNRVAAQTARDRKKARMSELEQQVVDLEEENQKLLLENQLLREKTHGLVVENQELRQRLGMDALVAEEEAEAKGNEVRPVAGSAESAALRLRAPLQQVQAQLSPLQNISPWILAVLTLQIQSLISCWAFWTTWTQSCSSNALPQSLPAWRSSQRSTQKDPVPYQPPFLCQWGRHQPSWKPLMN
Compound,outcome,AC50
Nc1nc(=S)[nH][nH]1,inactive,
O=NN1CCCCCC1,inactive,
CCCCCCCCCCCCc1cccc(S(=O)(=O)O)c1,inactive,
CN(C)c1ccc(N=O)cc1,inactive,
C[C@]12CC[C@@H](O)C[C@@H]1CC[C@@H]1[C@@H]2CC[C@]2(C)C(=O)CC[C@@H]12,inactive,
CC(C)(C)c1ccccc1O,,165 µM (active)
C=C(C)C(=O)OCC(CC)CCCC (stereo not given),inactive,
O=C(NC(=O)c1c(F)cccc1F)Nc1ccc(Cl)cc1,inactive,
Brc1ccc(Oc2c(Br)cc(Br)cc2Br)c(Br)c1,inactive,
N#CCC#N,inactive,
N#Cc1ccncc1,inactive,
COc1ccc(N)cc1,inactive,
CCOC(=O)CCN(SN(C)C(=O)Oc1cccc2c1OC(C)(C)C2)C(C)C,inactive,
CCOC(=O)CC(=O)CCl,,23.6 µM (active)
CC(C)(C)c1ccc(CCOc2ncnc3ccccc23)cc1,inactive,
C#CCOC(=O)/C=C(C)/C=C/CC(C)CCCC(C)C (stereo not given),inactive,
OCC(c1ccc(Cl)cc1)c1ccc(Cl)cc1,,56.3 µM (active)
O=[N+]([O-])c1ccc(Nc2ccccc2)cc1,inactive,
CCCSP(=S)(OCC)Oc1ccc(Cl)cc1Cl (stereo not given),inactive,
CC(C)(C#N)N=NC(C)(C)C#N,inactive,

Compound,outcome,AC50
NNCCO,inactive,
CC(C=O)Cc1ccc2c(c1)OCO2 (stereo not given),inactive,
O=C(NC(=O)c1c(F)cccc1F)Nc1cc(Cl)c(F)c(Cl)c1F,inactive,
CCOP(=S)(OCC)Oc1ccc(Cl)cc1Cl,inactive,
COC(F)(C(F)(F)C(F)(F)F)C(F)(C(F)(F)F)C(F)(F)F (stereo not given),inactive,
CC(C)=CC1C(C(=O)OCc2cccc(Oc3ccccc3)c2)C1(C)C (stereo not given),inactive,
O=c1nc(O)n(Cl)c(=O)n1Cl,inactive,
Cc1cc(SCc2sc(-c3ccc(C(F)(F)F)c(F)c3)nc2C)ccc1OCC(=O)O,,25.2 µM (active)
CCCCCCCCCCCCOS(=O)(=O)O,inactive,
C#CCO,inactive,
CCCCCCCCBr,inactive,
CC(=Cc1ccccc1)[N+](=O)[O-],,11.1 µM (active)
Cc1cc(C(C)(C)c2ccc(O)c(C)c2)ccc1O,,36.4 µM (active)
CC(C)C(C)(N)C#N (stereo not given),inactive,
O=C(CBr)c1ccc(O)cc1,inactive,
CCOP(=S)(OCC)OP(=S)(OCC)OCC,inactive,
CC(C)(COCC1CO1)COCC1CO1 (stereo not given),inactive,
N#CCCC(Br)(C#N)CBr (stereo not given),,57.9 µM (active)
Nc1ncn[nH]1,inactive,
CCCCS(=O)(=O)Cl,inactive,
